Measured values reported in PubChem BioAssay AID651822 (The Scripps Research Institute Molecular Screening Center, 2012).
Hit rate of the full screen: of about 2,300 compounds, about 970 (42%) were called active. The set was probably picked from earlier hits. Not all results are given here. Unmarked numbers belong to inactive results. Rule as the data show it: active = inhibition above about 4.5%; inactive = the rest.

System: Methionine sulfoxide reductase A (Bos taurus)
Assay: bovine MsrA inhibitors, retest, confirmation, biochemical, absorbance, HTS (AID 651822);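 also: coupled to thioredoxin reductase with NADPH and selenocystamine and DMSO as substrate; 0% = vehicle only and 100% = full effect of reference inhibitor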
Settings: purified bovine MsrA, absorbance read-out; at 15.5 µM; active compounds read high

SMILES | inhibition
Cc1c(C=O)c2ccccn2c1C(=O)c1ccncc1 | 4.31%
Cc1ccccc1C(CC(=O)c1cccs1)C(C#N)C#N (centres undefined) | 2.52%
Cc1c(C(=O)N2CCCc3ccccc32)oc2ccccc12 | 7.55% (active)
CC(C)Oc1c(Br)cc(Br)cc1/C=N/NC(N)=S | 6.46% (active)
O=C(Nc1ccc(C(=O)O)cc1)/C(=C/c1ccc([N+](=O)[O-])cc1)NC(=O)c1ccccc1 | 2.84%
COc1ccccc1-c1n[nH]c2c1[C@H](C)CC[C@H]2C(C)C | 8.12% (active)
COc1cccc(C2=CC(=O)C[C@H](c3ccc(F)cc3)C2)c1OC | 1.12%
O=C(N/N=C/C=C/c1ccco1)c1cccs1 | 7.55% (active)
COc1ccc(/C=C/C(=O)Nc2cccnc2)cc1OC | 4.72% (active)
COc1ccc(OC)c(C2C3=C(N=c4s/c(=C\c5cccc(O)c5)c(=O)n42)c2ccccc2CC3)c1 (centres undefined) | 3.18%
CCOC(OCC)c1ccc(/C=C\c2nccc(N)n2)cc1 | 3.39%
COc1ccc(CC(=O)c2ccc(O)cc2O)cc1OC | 4.03%
CC(=O)c1sc2nc(SCC(=O)N3CCCCC3)[nH]c(=O)c2c1C | 4.28%
Cc1ccc(C(=O)N/N=C/c2sc(=O)n(Cc3cccc(C(=O)O)c3)c2Cl)cc1 | 6.35% (active)
CCOC(=O)C(C)n1cnc2scc(-c3ccc(C)c(C)c3)c2c1=O (centres undefined) | 5.16% (active)
COc1ccc(/C=C(/NC(=O)c2ccco2)C(=O)Nc2ccc(C(C)=O)cc2)cc1 | 5.97% (active)
CCN(CC)c1ccc(/C=N/NC(=O)CNC(=O)c2cccs2)cc1 | 3.57%
O=C(Nc1cccc(F)c1)c1coc(=O)c(Br)c1 | 4.61% (active)
O=C(CNC(=O)c1cccnc1)N/N=C/c1cc(Br)c(O)c(Br)c1 | 4.48%
COc1ccc(/C=C2\SC(=O)N(CCC(=O)NC3CCS(=O)(=O)C3)C2=O)cc1 (centres undefined) | 5.86% (active)

SMILES | inhibition
S=c1[nH]nc(-c2ccccc2)n1/N=C/c1c[nH]c2ccccc12 | 2.93%
CSc1ccc(/C=C2\NC(=O)NC2=O)cc1 | 3.93%
Cc1ccc(-c2ccc(/C=C(\C#N)C(N)=S)o2)c([N+](=O)[O-])c1 | 2.76%
COC(=O)/C(C#N)=C/c1occc1C | 4.58% (active)
O=C(Cc1ccccn1)c1ccc(O)cc1O | 2.96%
O=C(O)c1ccc(N/N=C/c2ccc3ncccc3c2)cc1 | 7.49% (active)
CN1CCN(CCC(=O)N/N=C/C=C2\N(C)c3ccccc3C2(C)C)CC1 | 4.4%
COc1ccc(/C=N/Nc2cc(N3CCOCC3)nc(C)n2)c(OC)c1 | 5.31% (active)
O=C(N/N=C/c1ccco1)c1ccc(C(=O)N/N=C/c2ccco2)o1 | 10.6% (active)
COc1ccc(/C=N\NC(=O)c2sc(N)nc2C)cc1OC | 6.13% (active)
Cc1ccc(S(=O)(=O)Nc2nc(C)cc(N/N=C/c3ccc(O)cc3)n2)cc1 | 4.89% (active)
COc1cc2cc(C(=O)N/N=C/c3cccc(OC)c3OC)[nH]c2cc1OC | 5.26% (active)
Clc1cccc(-c2nc3nc4ccccc4nc3n2Cc2ccco2)c1 | 1.65%
Cc1occc1C(=O)N/N=C/c1ccc(-c2cccc([N+](=O)[O-])c2)o1 | 3.63%
COc1ccc(C2/C(=C(/O)c3ccccc3)C(=O)C(=O)N2C)c(OC)c1 (centres undefined) | 1.16%
CCOc1cc(/C=C2\SC(N3CCCCC3)=NC2=O)ccc1O | 2.79%
CS(=O)(=O)c1ccc2nc(NC(=O)c3ccc(Cl)nc3)sc2c1 | 4.5%
O=C(Oc1c(-c2ccco2)oc2ccccc2c1=O)c1cccnc1 | 4.83% (active)
C/C(=N\Nc1ccc(S(N)(=O)=O)cc1[N+](=O)[O-])c1cccs1 | 1.79%
